# Test results taken from PubChem BioAssay AID1159580 (chemical genetic matrix, 2015).
# Screen size: about 5,500 compounds; about 2,000 (36%) were called active. Roughly 18% stayed inconclusive and do not appear here. This is one part of the list. Values without a mark were called inactive. Rule as the data show it: active = normalized growth mostly below about 0.91 (no sharp cut-off); inconclusive = no clear call, values can overlap the other calls; inactive = mostly above about 0.92.
# Assay: chemical genetic growth profiling, strain panel (AID 1159580);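 also: tested at 20 µM; growth read once vehicle control cultures reached saturation at 30 °C; 1 = growth at the plate median or of vehicle wells; lower values mean less growth of the strain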
# Settings: growth OD
# [1] = S. cerevisiae deletion strains, locus YDR150W, strain NUM1, hits give low values
# [2] = S. cerevisiae deletion strains, locus YJR075W, strain HOC1, hits give low values
# [3] = S. cerevisiae deletion strains, locus YHR030C, strain SLT2, hits give low values
structure (smiles),measurement,setting,value
C[N+](C)(C)CCO,normalized growth,"S. cerevisiae deletion strains, locus YAL040C, strain CLN3, hits give low values",1.04
same,normalized growth,"S. cerevisiae deletion strains, locus YCL061C, strain MRC1 (second series), hits give low values",1.02
same,normalized growth,[1],1.05
same,normalized growth,"S. cerevisiae deletion strains, locus YER002W, strain NOP16, hits give low values",0.998
same,normalized growth,"S. cerevisiae deletion strains, locus YGR229C, strain SMI1, hits give low values",1.06
same,normalized growth,[2],1.09 [resistant] (active)
same,normalized growth,"S. cerevisiae deletion strains, locus YMR263W, strain SAP30, hits give low values",1.01
same,normalized growth,"S. cerevisiae deletion strains, locus YNL175C, strain NOP13, hits give low values",1.02
same,normalized growth,"S. cerevisiae deletion strains, locus YNL197C, strain WHI3, hits give low values",0.996
same,normalized growth,"S. cerevisiae deletion strains, locus YNL224C, strain SQS1, hits give low values",1.01
same,normalized growth,"S. cerevisiae deletion strains, locus YOR083W, strain WHI5 (second series), hits give low values",1.08
O=C(Nc1ccc(Cl)c(Cl)c1)c1ccccc1,normalized growth,"S. cerevisiae deletion strains, locus YAL013W, strain DEP1, hits give low values",0.885 (active)
same,normalized growth,"S. cerevisiae deletion strains, locus YBR229C, strain ROT2, hits give low values",0.892 (active)
same,normalized growth,"S. cerevisiae deletion strains, locus YDL101C, strain DUN1, hits give low values",0.931
same,normalized growth,[1],0.889
same,normalized growth,"S. cerevisiae deletion strains, locus YEL061C, strain CIN8, hits give low values",0.813 (active)
same,normalized growth,"S. cerevisiae deletion strains, locus YGR078C, strain PAC10, hits give low values",0.84 (active)
same,normalized growth,[3],0.579 (active)
same,normalized growth,"S. cerevisiae deletion strains, locus YHR087W, strain rtc3, hits give low values",0.846 (active)
same,normalized growth,"S. cerevisiae deletion strains, locus YJR043C, strain POL32, hits give low values",0.906 (active)
same,normalized growth,[2],0.771 (active)
same,normalized growth,"S. cerevisiae deletion strains, locus YLR039C, strain RIC1, hits give low values",0.271 (active)
same,normalized growth,"S. cerevisiae deletion strains, locus YLR058C, strain SHM2 (second series), hits give low values",0.876 (active)
same,normalized growth,"S. cerevisiae deletion strains, locus YLR085C, strain ARP6, hits give low values",0.504 (active)
same,normalized growth,"S. cerevisiae deletion strains, locus YLR262C, strain YPT6, hits give low values",0.318 (active)
same,normalized growth,"S. cerevisiae deletion strains, locus YML094W, strain GIM5, hits give low values",0.797 (active)
same,normalized growth,"S. cerevisiae deletion strains, locus YMR219W, strain ESC1, hits give low values",0.895 (active)
same,normalized growth,"S. cerevisiae deletion strains, locus YMR307W, strain GAS1, hits give low values",0.453 (active)
same,normalized growth,"S. cerevisiae deletion strains, locus YNL128W, strain TEP1, hits give low values",0.933
same,normalized growth,"S. cerevisiae deletion strains, locus YNL153C, strain GIM3, hits give low values",0.942
same,normalized growth,"S. cerevisiae deletion strains, locus YNL298W, strain CLA4 (second series), hits give low values",0.747 (active)
same,normalized growth,"S. cerevisiae deletion strains, locus YNL322C, strain KRE1, hits give low values",0.8 (active)
same,normalized growth,"S. cerevisiae deletion strains, locus YNR030W, strain Alg12, hits give low values",0.761 (active)
same,normalized growth,"S. cerevisiae deletion strains, locus YPL055C, strain LGE1, hits give low values",0.754 (active)
same,normalized growth,"S. cerevisiae deletion strains, locus YPL241C, strain CIN2, hits give low values",0.754 (active)
same,normalized growth,"S. cerevisiae deletion strains, locus YPR135W, strain CTF4, hits give low values",0.406 (active)
same,normalized growth,"S. cerevisiae strains, strain wild type, hits give low values",0.908 (active)
O=C(Nc1ccc(C(=O)O)c(O)c1)c1ccccc1,normalized growth,"S. cerevisiae deletion strains, locus YAL021C, strain ccr4, hits give low values",0.968
same,normalized growth,"S. cerevisiae deletion strains, locus YAL026C, strain drs2, hits give low values",0.982
same,normalized growth,"S. cerevisiae deletion strains, locus YAL030W, strain snc1, hits give low values",0.952
same,normalized growth,"S. cerevisiae deletion strains, locus YBL061C, strain skt5, hits give low values",0.977
same,normalized growth,"S. cerevisiae deletion strains, locus YBR009C, strain hhf1, hits give low values",0.97
same,normalized growth,"S. cerevisiae deletion strains, locus YBR023C, strain chs3, hits give low values",0.991
same,normalized growth,"S. cerevisiae deletion strains, locus YBR171W, strain sec66, hits give low values",0.968
same,normalized growth,"S. cerevisiae deletion strains, locus YBR231C, strain swc5, hits give low values",0.972
same,normalized growth,"S. cerevisiae deletion strains, locus YBR279W, strain paf1, hits give low values",0.989
same,normalized growth,"S. cerevisiae deletion strains, locus YCL011C, strain gbp2, hits give low values",0.979
same,normalized growth,"S. cerevisiae deletion strains, locus YCL016C, strain dcc1, hits give low values",0.979
same,normalized growth,"S. cerevisiae deletion strains, locus YCL061C, strain MRC1, hits give low values",0.989
same,normalized growth,"S. cerevisiae deletion strains, locus YCL069W, strain vba3, hits give low values",0.987
same,normalized growth,"S. cerevisiae deletion strains, locus YCR088W, strain abp1, hits give low values",0.987
same,normalized growth,"S. cerevisiae deletion strains, locus YDL005C, strain med2, hits give low values",0.978
same,normalized growth,"S. cerevisiae deletion strains, locus YDL040C, strain nat1, hits give low values",0.976
same,normalized growth,"S. cerevisiae deletion strains, locus YDR001C, strain nth1, hits give low values",0.964
same,normalized growth,"S. cerevisiae deletion strains, locus YDR069C, strain doa4, hits give low values",0.974
same,normalized growth,"S. cerevisiae deletion strains, locus YDR137W, strain rgp1, hits give low values",0.916
same,normalized growth,"S. cerevisiae deletion strains, locus YDR159W, strain sac3, hits give low values",0.985
same,normalized growth,"S. cerevisiae deletion strains, locus YDR195W, strain ref2",0.952
same,normalized growth,"S. cerevisiae deletion strains, locus YDR297W, strain sur2, hits give low values",0.976
same,normalized growth,"S. cerevisiae deletion strains, locus YDR334W, strain swr1, hits give low values",0.942
same,normalized growth,"S. cerevisiae deletion strains, locus YDR335W, strain msn5, hits give low values",0.972
same,normalized growth,"S. cerevisiae deletion strains, locus YDR392W, strain spt3, hits give low values",0.986
same,normalized growth,"S. cerevisiae deletion strains, locus YEL003W, strain gim4, hits give low values",0.974
same,normalized growth,"S. cerevisiae deletion strains, locus YEL037C, strain rad23, hits give low values",0.992
same,normalized growth,"S. cerevisiae deletion strains, locus YEL061C, strain CIN8 (second series), hits give low values",0.976
same,normalized growth,"S. cerevisiae deletion strains, locus YER015W, strain faa2, hits give low values",0.968
same,normalized growth,"S. cerevisiae deletion strains, locus YER016W, strain bim1, hits give low values",0.979
same,normalized growth,"S. cerevisiae deletion strains, locus YER111C, strain swi4, hits give low values",0.992
same,normalized growth,"S. cerevisiae deletion strains, locus YER155C, strain BEM2 (second series), hits give low values",0.967
same,normalized growth,"S. cerevisiae deletion strains, locus YFR010W, strain ubp6, hits give low values",0.963
same,normalized growth,"S. cerevisiae deletion strains, locus YGL167C, strain pmr1, hits give low values",0.989
same,normalized growth,"S. cerevisiae deletion strains, locus YGL173C, strain kem1, hits give low values",0.967
same,normalized growth,"S. cerevisiae deletion strains, locus YGL227W, strain vid30, hits give low values",0.974
same,normalized growth,"S. cerevisiae deletion strains, locus YGL240W, strain doc1, hits give low values",0.977
same,normalized growth,"S. cerevisiae deletion strains, locus YGL253W, strain hxk2, hits give low values",0.986
same,normalized growth,"S. cerevisiae deletion strains, locus YHR013C, strain ard1, hits give low values",0.962
same,normalized growth,"S. cerevisiae deletion strains, locus YHR027C, strain rpn1, hits give low values",0.964
same,normalized growth,[3],0.937
same,normalized growth,"S. cerevisiae deletion strains, locus YHR079C, strain IRE1, hits give low values",0.939
same,normalized growth,"S. cerevisiae deletion strains, locus YHR142W, strain chs7, hits give low values",0.968
same,normalized growth,"S. cerevisiae deletion strains, locus YJL092W, strain hpr5, hits give low values",0.999
same,normalized growth,"S. cerevisiae deletion strains, locus YJL095W, strain BCK1 (second series), hits give low values",0.981
same,normalized growth,"S. cerevisiae deletion strains, locus YJL095W, strain BCK1, hits give low values",0.976
same,normalized growth,"S. cerevisiae deletion strains, locus YJL115W, strain asf1, hits give low values",0.974
same,normalized growth,"S. cerevisiae deletion strains, locus YJL129C, strain trk1, hits give low values",0.999
same,normalized growth,"S. cerevisiae deletion strains, locus YJL154C, strain vps35, hits give low values",0.965
same,normalized growth,"S. cerevisiae deletion strains, locus YJL164C, strain tpk1, hits give low values",0.983
same,normalized growth,"S. cerevisiae deletion strains, locus YJL166W, strain qcr8, hits give low values",0.973
same,normalized growth,"S. cerevisiae deletion strains, locus YJL187C, strain SWE1, hits give low values",0.984
same,normalized growth,"S. cerevisiae deletion strains, locus YJR066W, strain TOR1, hits give low values",0.908
same,normalized growth,"S. cerevisiae deletion strains, locus YKL160W, strain elf1, hits give low values",0.981
same,normalized growth,"S. cerevisiae deletion strains, locus YKR026C, strain gcn3, hits give low values",0.99
same,normalized growth,"S. cerevisiae deletion strains, locus YKR091W, strain srl3, hits give low values",0.984
same,normalized growth,"S. cerevisiae deletion strains, locus YLL001W, strain dnm1, hits give low values",0.983
same,normalized growth,"S. cerevisiae deletion strains, locus YLL026W, hits give low values",0.958
same,normalized growth,"S. cerevisiae deletion strains, locus YLL041C, strain sdh2, hits give low values",0.979
same,normalized growth,"S. cerevisiae deletion strains, locus YLR027C, strain aat2, hits give low values",0.968
same,normalized growth,"S. cerevisiae deletion strains, locus YLR113W, strain HOG1, hits give low values",0.974
same,normalized growth,"S. cerevisiae deletion strains, locus YLR221C, strain rsa3, hits give low values",0.984
same,normalized growth,"S. cerevisiae deletion strains, locus YLR258W, strain gsy2, hits give low values",0.987
same,normalized growth,"S. cerevisiae deletion strains, locus YLR262C, strain YPT6 (second series), hits give low values",0.938
same,normalized growth,"S. cerevisiae deletion strains, locus YLR320W, strain mms22, hits give low values",0.973
same,normalized growth,"S. cerevisiae deletion strains, locus YLR342W, strain FKS1, hits give low values",0.978
same,normalized growth,"S. cerevisiae deletion strains, locus YLR357W, strain rsc2, hits give low values",1
same,normalized growth,"S. cerevisiae deletion strains, locus YLR370C, strain arc18, hits give low values",0.975
same,normalized growth,"S. cerevisiae deletion strains, locus YLR384C, strain iki3, hits give low values",0.962
same,normalized growth,"S. cerevisiae deletion strains, locus YML120C, strain ndi1, hits give low values",0.986
same,normalized growth,"S. cerevisiae deletion strains, locus YMR058W, strain fet3, hits give low values",0.984
same,normalized growth,"S. cerevisiae deletion strains, locus YMR125W, strain sto1, hits give low values",0.984
same,normalized growth,"S. cerevisiae deletion strains, locus YMR129W, hits give low values",0.989
same,normalized growth,"S. cerevisiae deletion strains, locus YMR205C, strain PFK2, hits give low values",0.969
same,normalized growth,"S. cerevisiae deletion strains, locus YMR231W, strain pep5, hits give low values",0.984
same,normalized growth,"S. cerevisiae deletion strains, locus YNL071W, strain lat1, hits give low values",0.978
same,normalized growth,"S. cerevisiae deletion strains, locus YNL183C, strain NPR1, hits give low values",0.92
same,normalized growth,"S. cerevisiae deletion strains, locus YNL209W, strain ssb2, hits give low values",0.957
same,normalized growth,"S. cerevisiae deletion strains, locus YNL248C, strain rpa49, hits give low values",0.986
same,normalized growth,"S. cerevisiae deletion strains, locus YNL322C, strain KRE1 (second series), hits give low values",0.97
same,normalized growth,"S. cerevisiae deletion strains, locus YNR049C, strain mso1, hits give low values",0.967
same,normalized growth,"S. cerevisiae deletion strains, locus YOR001W, strain rrp6, hits give low values",0.982
same,normalized growth,"S. cerevisiae deletion strains, locus YOR070C, strain gyp1, hits give low values",0.976
same,normalized growth,"S. cerevisiae deletion strains, locus YOR080W, strain dia2, hits give low values",0.975
same,normalized growth,"S. cerevisiae deletion strains, locus YOR083W, strain WHI5, hits give low values",0.984
same,normalized growth,"S. cerevisiae deletion strains, locus YOR106W, strain vam3, hits give low values",0.989
same,normalized growth,"S. cerevisiae deletion strains, locus YOR231W, strain MKK1, hits give low values",0.941
same,normalized growth,"S. cerevisiae deletion strains, locus YOR265W, strain rbl2, hits give low values",0.988
same,normalized growth,"S. cerevisiae deletion strains, locus YOR270C, strain vph1, hits give low values",0.972
same,normalized growth,"S. cerevisiae deletion strains, locus YOR290C, strain snf2, hits give low values",0.99
same,normalized growth,"S. cerevisiae deletion strains, locus YPL051W, strain arl3, hits give low values",0.981
same,normalized growth,"S. cerevisiae deletion strains, locus YPL078C, strain atp4, hits give low values",0.97
same,normalized growth,"S. cerevisiae deletion strains, locus YPL106C, strain sse1, hits give low values",0.918
same,normalized growth,"S. cerevisiae deletion strains, locus YPL240C, strain hsp82, hits give low values",0.982
same,normalized growth,"S. cerevisiae deletion strains, locus YPL256C, strain CLN2, hits give low values",0.963
